Experiment in all cases: NCI-60 one-dose screen, 48 h (100 = growth as untreated, 0 = no growth, -100 = all killed)
Common to all, as to details: 10 µM unless noted

Assay [1] concerns NCI-H23 lung.
Assay [2] deals with NCI-H226 lung.
For assay [3], the system named is NCI-H322M lung.
Assay [4] concerns HOP-62 NSCLC.
The subject of assay [5] is NCI-H460 lung.
Assay [6] relates to HOP-92 NSCLC.
The test system of assay [7] is NCI-H522 lung.
For assay [8], the system named is A549/ATCC NSCLC.
Assay [9] has as its system 786-0 renal.
The test system of assay [10] is COLO 205 colon.
Assay [11] deals with DU-145 prostate.
Assay [12] has as its system K-562 leukemia.
The subject of assay [13] is MALME-3M melanoma.
For assay [14], the system named is MDA-MB-231 breast.
Assay [15] relates to RXF 393 renal.
The subject of assay [16] is SF-268 CNS.
Assay [17] deals with SF-295 CNS.
The subject of assay [18] is SF-539 CNS.
Assay [19] has as its system UACC-257 melanoma.
For assay [20], the system named is M14 melanoma.

Structures are written as SMILES. The panel holds about 83,000 compounds, 20% with a hit somewhere; the sample as a whole holds those more often.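 The test compound was applied at a single concentration to cells in 96-well plates for 48 hours, and percent growth was recorded.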 Unmarked numbers belong to inactive results. Calls of active or inactive are those of the source. Rule for the calls: active = growth percent below 10; inactive = the rest.

As to `O=C1/C=C/[C@@H](O)[C@@H]2C[C@@H](O)C[C@H]2/C=C/CCC[C@H](CCOCc2ccccc2)O1`, the growth in assay [1] was 7.5% (active); in assay [2], -32.3% (active); in assay [3], 31%; in assay [4] it was 30.9%; in assay [5], 16.2%; in [6], -16% (active). The growth is -38.8% (active) in [7]; 14.5% in [8]; -51% (active) in assay [9]; -74.5% (active) in assay [10]; 12.6% in assay [11]; 10.2% in [12]. Moreover, the growth was -24.6% (active) in assay [13]; -71.5% (active) in assay [14]; -2.06% (active) in [15]; 13.1% in assay [16]; -18.3% (active) in assay [17]; 26.2% in assay [18]. For the same compound, the growth in [19] is 20.4%; in assay [20] it was 9.22% (active).

For `CCN(CC)c1ccc(N2C(=O)/C(=C/c3cccs3)SC2=S)cc1`, the growth in assay [1] is 94.8%; in assay [2] it was 93.7%; in assay [3] it was 91.7%; in assay [4] it was 106%; in assay [5], 97.8%; in assay [6], 6.63% (active). Moreover, the growth was 82.9% in assay [7]; 92% in [8]; 95.6% in [9]; 101% in assay [10]; 100% in [11]; 94% in assay [12]. The growth is 84.2% in assay [13]; 91.3% in [14]; 98.3% in [15]; 92.1% in assay [16]; 99.6% in [17]; 94.3% in assay [18]. Further, the growth was 80.6% in [19] and 95.4% in [20].

Take `Cn1cc(-c2nonc2-c2c[nH]c3ccc(F)cc23)c2cc(Br)ccc21`: the growth in assay [1] was 52.7%; in [2], 79.5%; in assay [3], 44.9%; in assay [4] it was 40.5%; in [5], 19.8%; in assay [6] it was 76%. Besides, the growth in assay [7] was 14.8%; in assay [8] it was 35.9%; in assay [9], 45.9%; in assay [10], 54%; in assay [11], 50.2%; in [12] it was 7.64% (active). Besides, the growth in assay [13] was 61%; in assay [14], 34.9%; in [15], 74.2%; in assay [16], 49.9%; in assay [17], 36.5%; in assay [18], 67.8%. The growth was 63.3% in [19] and 36.5% in [20].

With `CC(C)CN1CC(C(=O)Nc2ccc3c(c2)-c2ccccc2C3)CC1=O` (stereo not given), the growth in assay [1] is 81% [50 µM]; in assay [2], 64.9% [50 µM]; in [3], 69.6% [50 µM]; in [4], 50.7% [50 µM]; in assay [5] it was 81.8% [50 µM]; in assay [6] it was 58.5% [50 µM]. In addition, the growth in assay [7] was 51.3% [50 µM]; in [8], 78.7% [50 µM]; in assay [9], 70.7% [50 µM]; in assay [10], 87.7% [50 µM]; in assay [11] it was 80% [50 µM]; in [12], 64.7% [50 µM]. For the same compound, the growth in [13] is 58.7% [50 µM]; in assay [14], 55.9% [50 µM]; in assay [15], 79.7% [50 µM]; in [16], 60.8% [50 µM]; in [17], 76.1% [50 µM]; in assay [18] it was 72% [50 µM]. Moreover, the growth is 39.9% [50 µM] in assay [19] and 77.4% [50 µM] in assay [20].

Consider `C=CCOC(=O)C1=C(C)NC(=O)NC1c1c(Cl)n(C)c2ccccc12` (stereo not given), for which the growth in assay [1] was 88.3%; in assay [2], 97.8%; in assay [3], 96.9%; in assay [4], 92.9%; in assay [5], 106%; in [6], 55.3%. The growth is 93.3% in [7]; 103% in assay [8]; 91.3% in assay [9]; 111% in assay [10]; 107% in assay [11]; 106% in assay [12]. Further, the growth in assay [13] is 105%; in [14] it was 96%; in [15], 100%; in assay [16] it was 95.4%; in assay [17], 99.4%; in assay [18], 93.5%. Also, the values for the growth in assay [19] and in assay [20] were 99.4% and 95.3%, respectively.

Regarding `C/C(=N\O)C(=O)NCCCCCC(=O)Nc1ccccc1`, the growth is 99.2% in assay [1]; 110% in [2]; 103% in [3]; 102% in assay [4]; 111% in assay [5]; 94.4% in assay [6]. For the same compound, the growth in [7] was 91.1%; in [8], 97%; in [9], 94.4%; in [10] it was 108%; in [11], 114%; in [12], 99.7%. Also, the growth in assay [13] was 98.9%; in assay [14] it was 100%; in assay [15] it was 121%; in [16], 100%; in [17], 101%; in assay [18], 107%. Moreover, the growth in [19] was 98.6%; in assay [20], 107%.

As to `COc1cccc(NC(=O)c2cccc(C3CCc4c(cc(OC)c(OC)c4OC)O3)c2)c1` (stereo not given), the growth is 73.9% in assay [1]; 53.7% in assay [2]; 54.2% in assay [3]; 85.2% in assay [4]; 84% in assay [5]; 26.3% in [6]. Further, the growth in assay [7] was 53.1%; in assay [8], 70.8%; in assay [9], 86.6%; in [10], 80.2%; in [11] it was 79.6%; in assay [12] it was 35.6%. Further, the growth is 72.7% in assay [13]; 32.2% in [14]; 88.9% in [15]; 91.2% in [16]; 70.9% in assay [17]; 92% in assay [18]. Moreover, the growth in assay [19] was 78.1%; in assay [20] it was 56.9%.

Regarding `O=C(CN1CCN(c2cc3c(cc2F)c(=O)c(C(=O)O)cn3C2CC2)CC1)N/N=C/c1ccncc1`, the growth in [1] was 102%; in [2] it was 100%; in [3], 96.3%; in assay [4] it was 92.2%; in [5], 106%; in assay [6] it was 94.1%. Further, the growth is 96.5% in [7]; 86.8% in [8]; 90.8% in assay [9]; 108% in assay [10]; 106% in assay [11]; 91.7% in assay [12]. Further, the growth in assay [13] is 103%; in assay [14] it was 98.4%; in assay [15], 110%; in assay [16], 92.8%; in assay [17], 96.6%; in assay [18], 95.6%. Further, the growth was 87.9% in assay [19] and 96.1% in assay [20].

For the compound `CCCCn1sc(=O)n(Cc2ccc(CNC(=O)OCc3ccc4c(Cl)cc(Cl)c(O)c4n3)cc2)c1=O`, the growth is 75.3% in [1]; 73.2% in [2]; 61.5% in assay [3]; 40.4% in [4]; 26.5% in assay [5]; 74.5% in assay [6]. The growth in assay [7] is 69.9%; in assay [8] it was 48.7%; in assay [9], 67.9%; in [10], 98.1%; in assay [11] it was 58.5%; in assay [12], 42.9%. Also, the growth in [13] was 73%; in assay [14], 84.4%; in assay [15] it was 74.3%; in assay [16] it was 67.1%; in assay [17], 34.5%; in [18], 78%. Also, the growth is 97.6% in assay [19] and 60.7% in assay [20].

As for `O=C1NC(=Nc2ccc(O)cc2)S/C1=C\c1cccs1`, the growth in [1] was 47.4%; in assay [2], 57.4%; in assay [3] it was 35.3%; in assay [4], 46.7%; in [5], 3.62% (active); in assay [6], -7.99% (active). The growth was 15.5% in assay [7]; 35.4% in assay [8]; 20.2% in assay [9]; 105% in [10]; 44.6% in assay [11]; 14.7% in [12]. In addition, the growth in assay [13] is 68.8%; in assay [14], 57.9%; in assay [15], 41.2%; in [16], 50%; in assay [17] it was 34.8%; in [18], 16.7%. In addition, the figures for the growth in [19] and in assay [20] were 70.5% and 34.8%, respectively.

In the case of `CCCCCCNc1nc(NCCCCCC)c2[nH]c(NCCCCCC)nc2n1`, the growth in assay [1] is 48.2%; in assay [2], 92.1%; in assay [3], 1.94% (active); in [4], 75.7%; in [5], 48.1%; in assay [6], -12.9% (active). For the same compound, the growth in [7] was -42% (active); in assay [8], 7.63% (active); in assay [9], 68.2%; in assay [10], -2.12% (active); in assay [11], 84.6%; in assay [12], -19.2% (active). In addition, the growth in assay [13] was 60.8%; in assay [14] it was -2.45% (active); in [15], 81%; in assay [16] it was 52.5%; in assay [17], 70.3%; in assay [18], 82.6%. In addition, the figures for the growth in assay [19] and in assay [20] were 104% and 79.5%, respectively.

As to `O=C(Nc1cccnc1Nc1ccc(Cl)cc1)c1cn(Cc2ccc(F)cc2)nn1`, the growth was 99.4% in assay [1]; 94.2% in [2]; 98.5% in [3]; 112% in assay [4]; 107% in [5]; 102% in assay [6]. Besides, the growth is 91.1% in [7]; 103% in assay [8]; 86.9% in assay [9]; 124% in [10]; 106% in assay [11]; 108% in assay [12]. Moreover, the growth was 117% in assay [13]; 83.9% in assay [14]; 98.7% in assay [15]; 103% in [16]; 96.6% in assay [17]; 94.5% in [18]. Further, the values for the growth in assay [19] and in assay [20] were 105% and 101%, respectively.

Consider `CC(C)c1ccc(C(=O)Nc2sc3cc(O)ccc3c2C#N)cc1`, for which the growth in assay [1] is 46.2%; in assay [2] it was 58.2%; in [3], 61.7%; in assay [4], 41.1%; in assay [5], 23%; in [6] it was 79.2%. For the same compound, the growth in [7] is 54.2%; in [8] it was 44.6%; in assay [9] it was 31.2%; in assay [10], 91.8%; in assay [11] it was 50.5%; in assay [12], 13.8%. The growth is 39.2% in [13]; 46.3% in assay [14]; 45.2% in assay [15]; 44.8% in assay [16]; 22.2% in [17]; 32.5% in assay [18]. The growth in assay [19] was 51.3%; in assay [20] it was 5.43% (active).

Source of the values: PubChem BioAssay (NCI).
